RGS8-Gao reg: regulators of human RGS8-Galphao interaction; response (percent of control binding), % at 10 µM; 0.34% of 220,000 active; multiplexed bead flow cytometry, RGS8-Galphao binding; actives lie on both sides; P09471; in the data active = response below about 60% or above about 140%; inactive = in between;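 note: Galphao activated as the GDP aluminium fluoride complex binding bead-coupled RGS8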
Target sequence (P09471 whole entry, looked up): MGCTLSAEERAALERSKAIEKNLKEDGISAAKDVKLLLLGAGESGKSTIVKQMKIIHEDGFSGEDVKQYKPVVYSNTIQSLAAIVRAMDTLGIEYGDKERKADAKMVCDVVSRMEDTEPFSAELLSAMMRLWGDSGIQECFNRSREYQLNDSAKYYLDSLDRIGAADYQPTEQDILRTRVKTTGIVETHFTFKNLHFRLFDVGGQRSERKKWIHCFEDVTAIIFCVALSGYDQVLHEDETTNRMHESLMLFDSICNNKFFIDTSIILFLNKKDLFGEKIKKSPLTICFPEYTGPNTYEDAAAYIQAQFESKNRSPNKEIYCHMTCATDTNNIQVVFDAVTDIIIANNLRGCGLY
RGS16-Gao HTS: modulates binding between human RGS16 and Galphao; O15492+P09471; bead-based flow cytometry RGS16-Galphao binding, fluorescence; actives lie on both sides; binding response (% of control), % at 10 µM; 0.38% of 220,000 active;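 note: Galphao activated by GDP with aluminum fluoride before binding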
RGS4-Gao reg: human RGS4-Galphao interaction regulation. P09471. AID 1415. 0.33% of 220,000 active. Multiplexed bead flow cytometry, RGS4-Galphao binding; actives lie on both sides. binding response (% of control), % at 10 µM; in the data active = binding response below about 49% or above about 150%; inactive = in between;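 note: fluorescent Galphao activated with aluminum fluoride binding bead-coupled RGS4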
RGS7-Gao: modulates binding of RGS7 to human Galphao | 0.35% of 220,000 active | binding response (% of control), % at 10 µM | Multiplexed bead flow cytometry; actives lie on both sides; in the data active = binding response below about 49% or above about 150%; inconclusive = no clear call, values can overlap the other calls; inactive = in between;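 note: fluorescent Galphao held in activated GDP-AlF4 state binding bead-coupled RGS7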
GSH fluor: GSH bead compound fluorescence profile; GSH beads flow cytometry, compound fluorescence 488/530 nm; hits give high values; fluorescence (KMESF) at 10 µM; 0.25% of 190,000 active; AID 1776; in the data active = fluorescence above about 89;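 note: glutathione beads carrying GST-tagged Bcl family fusion proteins plus one bare bead set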
Avidin fluor: avidin bead compound fluorescence profile; Avidin beads, compound fluorescence 488/530 nm, flow cytometry; hits give high values; fluorescence (KMESF) at 10 µM; 0.38% of 220,000 active; in the data active = fluorescence above about 47
RGS-Gao: RGS4-Galphao interaction regulator (human) | RGS4–Galpha-o binding response, % at 10 µM | 99% of 1,600 active | shares compounds with RGS16-Gao HTS | multiplexed bead flow cytometry, RGS–Galpha-o binding;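 note: fluorescently labeled Galpha-o bound to GDP with aluminium fluoride binding biotinylated RGS beads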
Target sequence (P09471 whole entry, looked up): as above
Target sequence (P49798 whole entry, looked up): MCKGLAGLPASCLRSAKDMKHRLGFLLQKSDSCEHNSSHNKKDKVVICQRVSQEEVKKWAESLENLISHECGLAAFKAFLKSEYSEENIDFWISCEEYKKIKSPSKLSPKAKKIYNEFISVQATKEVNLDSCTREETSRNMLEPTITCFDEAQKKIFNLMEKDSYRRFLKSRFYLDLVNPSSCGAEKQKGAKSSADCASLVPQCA
Avidin counter: biotin-avidin bead binding disruption counter-screen | 1,700 tested, under 10 active | shares compounds with RGS16-Gao HTS | AID 1783 | inhibition, % at 10 µM | streptavidin beads, fluorescein-biotin binding, flow cytometry;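 active = inhibition above 50%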;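 note: median green fluorescence of gated singlet beads compared with DMSO control wells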
RGS8-Gao single: RGS8-Galphao interaction regulation, single point confirmation; 3% of 1,700 active; AID 1836; binding response (% of control), % at 10 µM; bead-based flow cytometry RGS8-Galphao binding, fluorescence; actives lie on both sides; shares compounds with RGS16-Gao HTS; in the data active = binding response below about 72% or above about 130%; inactive = in between;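 note: Galphao activated as GDP AlF4 complex before binding bead RGS8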
RGS7-Gao single: RGS7-Galphao interaction regulation, single point confirmation | shares compounds with RGS16-Gao HTS | bead-based flow cytometry RGS7-Galphao binding; actives lie on both sides | response (percent of control binding), % at 10 µM | 7.8% of 1,700 active; in the data active = response below about 75% or above about 130%; inactive = in between;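 note: fluorescent Galphao activated with GDP and aluminum fluoride binding bead-coupled RGS7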
RGS16-Gao conf: RGS16-Galphao interaction regulation, single point confirmation. 4% of 1,700 active. bead-based flow cytometry, RGS16-Galphao binding; actives lie on both sides. response (% of control binding), % at 10 µM. shares compounds with RGS16-Gao HTS; in the data active = response below about 74% or above about 130%; inactive = in between;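 note: Galphao activated as the GDP aluminium fluoride complex binding bead-coupled RGS16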
RGS4-Gao confirm: confirmation of regulators of human RGS4-Galphao interaction; shares compounds with RGS16-Gao HTS; binding response (% of control), % at 10 µM; RGS4-Galphao binding, multiplexed bead flow cytometry; actives lie on both sides; 4% of 1,700 active; in the data active = binding response below about 74% or above about 130%; inactive = in between
RGS19-Gao conf: RGS19-Galphao interaction regulation, single point confirmation. AID 1841. shares compounds with RGS16-Gao HTS. 5% of 1,700 active. response (percent of control binding), % at 10 µM. bead-based flow cytometry RGS19-Galphao binding; actives lie on both sides; in the data active = response below about 50% or above about 160%; inactive = in between
Numbers stand for hits; – = inactive; ? = inconclusive; · = no result shown; [ ] = remark or other dose. In the library only some 1.2% were active in any assay of this set; here they are far more common. Unless noted, the rule behind the calls is not given here.

SMILES | RGS8-Gao reg | RGS16-Gao HTS | RGS4-Gao reg | RGS7-Gao | GSH fluor | Avidin fluor | Avidin counter | RGS8-Gao single | RGS7-Gao single | RGS16-Gao conf | RGS4-Gao confirm | RGS19-Gao conf | others
CCOC(=O)/C(C#N)=C/Nc1ccsc1C(=O)OC | – | – | – | ? | · | – | · | · | · | · | · | ·
O=C(c1cnccn1)N(Cc1cccs1)C1(C(=O)NC2CCCCC2)CCCCC1 | – | 245.6[activator] | – | – | – | – | – | – | 66.7 | – | – | – | RGS-Gao=114.9
Nc1nc(NCCCN2CCOCC2)nc(Nc2cccc(Cl)c2)c1[N+](=O)[O-] | – | – | – | ? | · | – | · | · | · | · | · | ·
CCCCCNC(=O)c1cc(S(=O)(=O)N2CCCC2)ccc1F | – | 22 | – | – | – | – | – | – | – | – | – | – | RGS-Gao=84
COc1ccc(CNC(=O)NCc2ccc(OC)c(OC)c2)cc1OC | – | – | – | 157.1[activator] | – | 64 | – | – | – | – | – | – | RGS-Gao=114.9
COCCN(C(=S)Nc1ccc(C)cc1C)C(C)c1ccco1 (configuration not stated) | 164[activator] | – | 160[activator] | – | – | – | – | – | – | – | – | –
Cc1nc2ccccc2n1CCCOc1ccccc1 | – | – | – | – | – | – | · | · | · | · | · | ·
CCOCC(=O)Nc1cccc(C(=O)OCC)c1 | – | – | – | – | – | – | · | · | · | · | · | ·
CC(Oc1cccc(F)c1)c1ccnc2nc(/N=C/N(C)C)nn12 (configuration not stated) | – | – | – | – | – | – | · | · | · | · | · | ·
CN(C)CCNC(=O)/C(=C/c1ccc(-c2ccc(Cl)cc2)o1)NC(=O)c1ccccc1 | 162.5[activator] | – | 182.5[activator] | 185.5[activator] | – | – | – | – | – | – | – | –
O=C(CNC(=O)/C(=C\c1ccc(F)cc1)NC(=O)c1ccccc1)OCc1ccccc1 | – | – | – | 172[activator] | – | 199 | · | · | · | · | · | · | RGS-Gao=125
COCCn1c(-c2ccccc2)nc2c(c(=O)c3ccccc3n2C)c1=O | – | – | – | – | – | – | · | · | · | · | · | ·
Cc1ccc(C(CCN(Cc2ccccc2)C(=O)c2ccco2)c2ccco2)cc1 (configuration not stated) | – | – | – | – | – | – | · | · | · | · | · | ·
O=C(NC(=S)Nc1ccc(CN2CCCCC2)cc1)c1cc2ccccc2o1 | – | – | – | ? | · | – | · | · | · | · | · | ·
CCC(=O)N1CCN(CCN=CC2=C(O)CC(C)(C)CC2=O)CC1 | 145.5[activator] | – | – | – | – | – | – | – | – | – | – | – | RGS-Gao=104.8
COc1ccc(NC(=O)Nc2ccc(CC(=O)O)cc2)cc1 | – | – | – | ? | – | – | · | · | · | · | · | ·
O=C1/C(=C/C=C/c2ccccc2)Oc2c1ccc(O)c2CN1CCN(CCO)CC1 | – | – | – | ? | · | – | · | · | · | · | · | ·
O=c1[nH]c(SCc2nc3c(cnn3-c3ccccc3)c(=O)[nH]2)nc2ccccc12 | – | – | – | – | – | – | · | · | · | · | · | ·
C[n+]1cccc(C(=O)NCC2CCCO2)c1 (configuration not stated) | 147[activator] | 308[activator] | – | – | – | – | – | – | – | – | – | – | RGS-Gao=117
CC(=O)Nc1nc2c(C)c(Cl)ccc2s1 | – | – | – | ? | · | – | – | – | – | – | – | –
O=C(CN(C(=O)CSc1nc2ccccc2o1)c1ccccc1F)NC1CCCCC1 | – | – | – | – | – | – | · | · | · | · | · | ·
CCN1CCN(C(=O)CCNC(=O)Cn2ccc3ccccc3c2=O)CC1 | – | – | – | – | – | – | · | · | · | · | · | ·
Cc1c(Cl)cccc1NC(=O)C(=O)NNC(=O)c1ccccc1F | – | – | – | ? | – | – | · | · | · | · | · | ·
O=C1/C(=C/c2cccnc2)SC(=S)N1c1ccc(F)cc1 | – | 178[activator] | – | – | – | – | – | – | – | – | – | – | RGS-Gao=109
Cc1ccc(S(=O)(=O)C(F)(F)F)cc1NC(=O)c1cccnc1 | – | 181[activator] | – | – | – | – | – | – | – | – | – | – | RGS-Gao=108
SMILES | RGS8-Gao reg | RGS16-Gao HTS | RGS4-Gao reg | RGS7-Gao | GSH fluor | Avidin fluor | Avidin counter | RGS8-Gao single | RGS7-Gao single | RGS16-Gao conf | RGS4-Gao confirm | RGS19-Gao conf | others
O=C1CC(=O)CC(c2ccccc2)C1 | – | – | – | – | – | – | · | · | · | · | · | ·
CCCC(=O)Nc1cccc(NC(=O)c2cccc([N+](=O)[O-])c2C)c1 | – | 205[activator] | – | – | – | – | – | – | – | – | – | – | RGS-Gao=110
COc1ccc(OCC(=O)N2CCN(S(=O)(=O)c3ccc(Cl)cc3)CC2)cc1 | 152[activator] | – | – | – | – | – | – | – | – | – | – | – | RGS-Gao=116
COc1ccc(CNC(=O)CCSCc2cccc(Cl)c2)cc1 | – | – | 156.6[activator] | 177.4[activator] | – | 92 | – | – | – | – | – | –
O=C(c1ccco1)N1CCN(c2ccc([N+](=O)[O-])c(N3CCOCC3)c2)CC1 | 51 | – | 43 | 31 | – | – | – | – | 61 | – | – | –
CCOc1ccc(C(=O)/C=C/c2cc(OC)c(OC)c(OC)c2)cc1 | – | – | – | ? | – | – | · | · | · | · | · | ·
CCOC(=O)C/C(N)=N/NC(=O)c1ccc(Cl)cc1Cl | – | – | – | – | – | – | · | · | · | · | · | ·
CCc1nccn1S(=O)(=O)c1cc(OC)c(Cl)cc1OC | 12 | – | -222 | -76 | – | – | – | – | 75 | – | – | –
CC(C)CNC(=O)c1ccc(COc2ccc(Cl)cc2Cl)o1 | 60 | – | – | 49 | – | – | – | – | – | – | – | – | RGS-Gao=52
Cc1cc(NC(=O)C(=O)c2cn(C)c3ccccc23)no1 | – | – | – | 165[activator] | – | 62 | – | – | – | – | – | – | RGS-Gao=110
CC1(/[N+]([O-])=C\c2ccccc2F)CCCCC1=O (configuration not stated) | – | – | – | ? | · | – | · | · | · | · | · | ·
Cc1ccc(S(=O)(=O)N/N=C\c2cc([N+](=O)[O-])ccc2Cl)cc1 | – | – | – | – | – | – | · | · | · | · | · | ·
C/C=C(\C)C(=O)NCCN1C2=NC[C@H](Cc3ccccc3)N2C[C@H]1Cc1ccc(O)cc1 | 24 | 19 | 34 | 20 | – | – | – | – | – | – | – | –
CCC1CCC2(CC1)NC(CO)(CO)CO2 (configuration not stated) | 144.6[activator] | – | – | – | – | – | – | – | – | – | – | – | RGS-Gao=115.2
